Measured values: PubChem BioAssay AID743103 (Vanderbilt Specialized Chemistry Center, 2013)
Active and inactive are the calls of the source. No rule for the calls is given here.

Each compound was assayed against Muscarinic acetylcholine receptor M3 (Homo sapiens) (UniProt P20309) (assay: human M3 receptor modulation in M5 NAM selectivity check, counter-screen for M5 NAM project, cell-based, CHO-K1 hM3, Fluo-4 calcium flux, ACh EC20 (AID 743103)). Details: series mostly up to 30 µM; % of max ACh response: at the top concentration.
With O=C(c1ccc(F)cc1)N1CCN2C(=O)c3ccccc3C12c1ccccc1 (stereo not given) the “% of max ACh response” value was 73.3 (inactive).
With O=C(c1ccc(F)c(F)c1)N1CCN2C(=O)c3ccccc3C12c1ccccc1 (stereo not given) the “% of max ACh response” value was 80.1 (inactive).
In the case of O=C(c1ccc(F)c(F)c1)N1CCN2C(=O)c3ccccc3[C@@]12c1ccc(Cl)cc1, the “% of max ACh response” value is reported as 53.5 (inactive).
O=C(c1ccc(F)c(F)c1)N1CCN2C(=O)c3ccccc3C12c1ccc(Cl)cc1 (stereo not given) was tested, and the “% of max ACh response” value was 75.5 (inactive).
O=C(c1cc(F)cc(F)c1)N1CCN2C(=O)c3ccccc3C12c1ccc(Cl)cc1 (stereo not given) was tested, and the “% of max ACh response” value was 81.5 (inactive).
